Hits are enriched below; roughly 7.3% of the tested compounds scored in any of these assays.
FMDV inh = blocks foot and mouth disease virus. FMDV antiviral cell-based qHTS. Potency, µM (doses to about 57.9 µM), without a hit: at the highest dose activity change, negative = inhibition, usual class: inhibitors. hit rate 1.2% among 410,000. AID 1159524; calls by dose curve; tested in HEK293T cells; further: read-out not given here; potency means the concentration at half of the fitted maximal effect; nearly all actives have a fitted effect of over 45% in size
HCMV antiviral = inhibitors of human cytomegalovirus. AID 1259415. activity change, negative = inhibition, % at 57.5 µM. HFF cells, HCMV-luciferase reporter, 72 h; stronger effect = lower value. hit rate 4.5% among 410,000; in the data active means activity change below about -60%; inconclusive means no clear call, values can overlap the other calls; inactive means above about -39%
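Compounds were evaluated in HFFs infected with an HCMV luciferase reporter virus (MOI 1 PFU/cell). Luciferase in lysates collected 72 h post infection served as the replication measure.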
Vaccinia Venus = inhibitors of vaccinia virus (Venus reporter); Vaccinia virus Venus reporter expression, fluorescence; Potency, µM (titrated, usually from 36.5 µM), for inactives: at the top dose activity change, negative = inhibition, most hits filed as inhibitors; hit rate 0.46% among 330,000; AID 720580; calls by dose curve; tested in A549 cells; further: potency means the concentration at half of the fitted maximal effect; nearly all actives have a fitted effect of over 30% in size
Vaccinia mCherry = inhibitors of vaccinia virus infection (mCherry reporter signal); hit rate 0.63% among 310,000; Vaccinia virus mCherry reporter infection, fluorescence; Potency, µM (doses to about 36.5 µM), for the others: at the top dose activity change, negative = inhibition, usual class: inhibitors; AID 720579; calls by dose curve; tested in A549 cells; further: potency means the concentration at half of the fitted maximal effect; nearly all actives have a fitted effect of over 35% in size
HCV inhibitor = HCV inhibition; Huh7.5.1 HCVcc-Cre infection, luciferase reporter, 44 h; Potency, µM (top dose mostly 41.8 µM), for the others: at the top dose activity change, negative = inhibition, most hits filed as inhibitors; hit rate 3.4% among 340,000; AID 651820; active means well fitted inhibition curve with a large enough effect; inconclusive means small, poorly fitted or top-dose-only effect, or another doubt; inactive means no such curve, though single readings can be large or run the other way; further: potency means the concentration at half of the fitted maximal effect
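Reporter virus HCVcc-Cre (~0.5 moi) infects cells exposed to compound; seeding density 1,000 cells/well with 4 h settling beforehand. Luminescence, 15 sec read, taken 44 h post-infection following a 15 min RT substrate incubation.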
The depositor's hits bear a star; i = inactive; ? = inconclusive; / = no result given; [ ] = another dose, or the depositor's remark. On the % scale 0 is the no-effect control and ±100 the full control effect.

SMILES	FMDV inh	HCMV antiviral	Vaccinia Venus	Vaccinia mCherry	HCV inhibitor
O=C(c1cc(COc2ccc3ncccc3c2)on1)N1CCCC(O)C1 (stereo unspecified)	-19.8%	-63.5*	-27.9%	-9.7%	?
O=C(CN1CCCCC1)NC(=O)NC1CCCC1	4.6%	-28.1	-2.3%	3.6%	11.6%
Cc1c(C(=O)N2CCc3ccccc3C2)oc2ccc(S(=O)(=O)N3CCCCCC3)cc12	-3.0%	-32.1	?	-18.8%	8.91µM*
O=C1C2CCCN2C(c2ccccc2)N1c1ccc(Cl)cc1 (stereo unspecified)	6.1%	-96.6*	/	/	1.7%
O=C(NCCN1CCOCC1)c1cnn(-c2nccc(-c3cc4ccccc4o3)n2)c1C1CC1	-10.6%	/	-21.7%	-6.3%	/
Cc1cc(N(C)NC(=S)Nc2ccccc2)nc(C)n1	-5.6%	-90.7*	-6.6%	i	8.6%
CCCn1nc(NC(=O)c2ccco2)c2cc3cc(C)ccc3nc21	4.2%	28.0	/	/	12.6µM*
CN(c1ccc(C(=O)NCCSCc2ccc(Cl)cc2)cc1)S(=O)(=O)c1ccccc1	-24.3%	-36.4	-12.0%	-8.5%	?
CC(=O)c1cccc(NC(=O)CSc2ccc(-c3ccc4c(c3)OCO4)nn2)c1	-0.7%	24.5	0.8%	-11.7%	11.2µM*
CCC(C)NC(=O)COC(=O)c1csc2c1CCCC2 (stereo unspecified)	3.55µM*	-12.4	-9.0%	-12.2%	16.3%
COc1cc(COCC(O)CN2CCN(CCN3C(=O)c4cccc5cccc(c45)C3=O)CC2)cc(OC)c1OC (stereo unspecified)	?	-75.5*	?	-22.6%	3.55µM*
COc1cc(C(CCN2CCN(c3ccccc3)CC2)c2c(OC)cc(OC)c3c(C)cc(=O)oc23)cc(OC)c1OC (stereo unspecified)	-9.8%	-39.6	-27.8%	-7.8%	3.98µM*
COc1ccc(CCNC(=O)COc2ccc(N(C)S(=O)(=O)c3ccc(C)cc3)cc2)cc1OC	-7.0%	-33.9	6.0%	i	?
CCOC(=O)Cc1c(Sc2ccccc2)c2cc(C)ccc2n1C	0.0%	-60.4*	-0.1%	-9.9%	-2.8%
CCC(C)N1C(=O)/C(=C\c2cc3c4c(c2)CCCN4CCC3)C(=O)NC1=S (stereo unspecified)	31.6µM*	-33.6	8.0%	4.2%	-22.2%
O=C(Nc1ccc(Oc2ccc(NC(=O)Nc3ccc([N+](=O)[O-])cc3)cc2)cc1)Nc1ccc([N+](=O)[O-])cc1	?	-95.4*	-10.2%	?	5.62µM*
CC1=C(CC/C(C)=N/NC(N)=S)C(C)(C)CCC1	-14.1%	-23.6	/	/	25.1µM*
COc1ccccc1N/C(N)=N/c1nc(CSc2ccc(C)cc2)cc(=O)[nH]1	?	?	-22.1%	?	?
COc1ccccc1NC(C)C(=O)c1c(C)[nH]c2ccccc12 (stereo unspecified)	/	/	-25.9%	-5.5%	/
Cc1ccccc1-c1nn2c(=O)cc(CN3CCN(S(=O)(=O)c4ccc(Cl)cc4)CC3)nc2s1	0.0%	26.2	-9.4%	-15.2%	/
O=S(=O)(NCc1ccccc1)NCc1ccccc1F	49.5%	3.9	-3.6%	i	3.3%
CCOC(=O)c1c(SCCN2CCCCC2)n(-c2ccccc2)c(=S)n(-c2ccccc2)c1=O	20µM*	9.3	-0.7%	-4.5%	?
CCOc1ccccc1CNCc1c(C(=O)O)n(Cc2ccccc2)c2cc(OC)ccc12	16.5%	14.1	8.1%	7.1%	/
O=C(Nc1ccc(Cl)cc1)c1cc(S(=O)(=O)NC2CCCCCC2)ccc1F	1.4%	-66.8*	?	?	/
CCOC(=O)/C(=N/Nc1ccc(OC)cc1)N1CCCc2ccccc21	-0.2%	?	?	-22.0%	-3.2%
SMILES	FMDV inh	HCMV antiviral	Vaccinia Venus	Vaccinia mCherry	HCV inhibitor
CCC1=Nc2cc(C(=O)NCc3ccco3)ccc2Sc2ccc(C)cc21	-21.7%	-75.4*	?	i	?
Cc1cc(CN(C)C(=O)c2cc(COc3ccc4ncccc4c3)on2)on1	?	-80.4*	-14.1%	-3.0%	2.82µM*
CC(=O)c1nc(N2CCN(S(=O)(=O)c3ccc(C)cc3)CC2)c2ccccc2n1	/	/	-16.2%	i	/
O=C(CCl)N1c2ccccc2Sc2ccc3ccccc3c21	31.6µM*	/	10µM*	?	/
CN(C)c1nc(CN2CCCCC2c2cccnc2)nc2ccccc12 (stereo unspecified)	-14.1%	/	-7.1%	-16.3%	/
S=C1SCN(Cc2cccnc2)CN1Cc1cccnc1	?	-95.0*	-12.8%	-20.7%	-74.9%
O=C(Nc1ccc(Cl)cc1Cl)[C@@H]1CC=C[C@@H]2CCN(Cc3ccccc3)C(=O)[C@@H]21	/	/	-17.6%	-27.0%	/
C[C@@](N)(C(=O)O)[C@@H]1C[C@@H]1C(=O)O	39.8µM*	/	-3.2%	i	/
COc1cccc(C(=O)/C=C/Nc2cccc(O)c2)c1	12.6µM*	127.9	/	/	-2.9%
COc1ccc(-n2nnnc2C(c2cc3ccccc3o2)N2CCC(n3c(=O)[nH]c4ccccc43)CC2)cc1 (stereo unspecified)	?	-100.3*	?	?	/
COc1ccc2c(CNCCc3ccccc3)c(C(=O)O)n(Cc3cccc(F)c3)c2c1	3.5%	35.5	-6.0%	-10.8%	/
Cc1cc2nc(C)n(CCCNC(=O)Nc3cccc4ccccc34)c2cc1C	-23.0%	-79.6*	/	/	?
COc1ccccc1CNC(=O)C[C@H]1CC[C@@H]2[C@H](COC[C@H](O)CN2Cc2ccc3c(c2)OCO3)O1	-22.7%	-31.8	-11.9%	-26.8%	/
O=C(c1ccco1)N1CCN(c2ncnc3scc(-c4ccccc4)c23)CC1	?	-22.5	-17.8%	-8.2%	?
COc1cc(C(CC(=O)N2CCCC2)c2c(OC)cc(OC)c3ccc(=O)oc23)cc(OC)c1OC (stereo unspecified)	0.0%	22.5	-4.4%	-12.3%	7.4%
CCOC(=O)c1cnc2ccccc2c1Nc1cccc(OC)c1	-17.1%	1.7	-6.9%	-14.2%	/
CN(Cc1ccccc1)c1nc2c(S(=O)(=O)c3cccc(Cl)c3)nnn2c2ccsc12	7.7%	6.5	-9.1%	-9.1%	/
CCN(CC)CCC(c1cc(OC)c(OC)c(OC)c1)c1c(OC)cc(OC)c2c(C)cc(=O)oc12 (stereo unspecified)	-8.7%	1.1	-11.4%	21.6%	7.4%
OC(c1cccnc1)c1ccc2c(c1)CN(Cc1cccc3c1OCO3)CCO2 (stereo unspecified)	0.1%	/	-9.8%	-1.2%	/
CCOC(=O)c1c(S(=O)(=O)NCC(=O)Nc2cccc(SC)c2)c(C)n(C)c1C	12.0%	-8.0	-3.0%	-12.1%	/
COc1cc(C(=O)c2cocc2C(=O)c2ccc3c(c2)OCO3)cc(OC)c1OC	-18.0%	6.8	-18.1%	-29.6%	-32.8%
CC(NC(=O)C1CCC(C)(C(=O)O)C1(C)C)c1ccccc1 (stereo unspecified)	7.8%	19.1	-4.2%	-13.6%	27.3%
CC(=O)Nc1ccc(NC(=O)CCS(=O)(=O)c2ccc3c(c2)oc(=O)n3C)cc1	-4.4%	-13.3	/	/	8.1%
O=S(=O)(c1ccc2c(c1)OCO2)N1CCN(c2nc(-c3cccs3)nc3ccccc23)CC1	/	/	-18.5%	i	/
Cc1oc(-c2ccc(Cl)cc2)nc1CN1CCCC(C(=O)NCc2ccco2)C1 (stereo unspecified)	?	19.2	/	/	12.6µM*
CCCC1=Nc2cc(C(=O)NC3CCCCC3)ccc2Sc2ccc(C)cc21	-3.5%	-91.1*	?	?	/
O=C(CN1C(=O)c2cccnc2Oc2ccc(Cl)cc21)Nc1cccc(C(F)(F)F)c1	-1.1%	0.0	-18.9%	-27.7%	/
